Results reported in PubChem BioAssay (EPA / NIEHS).
Calls of active or inactive are those of the source. The calls were made as follows: active = hit-call score of the fitted dose curve at least 0.9, where 1 is the maximum; inactive = score below 0.9.

Columns and labels:
[1] = read-out: Macrophage colony-stimulating factor (MCSF), CSF1 (gene 1435); assay: BSK_hDFCGF_MCSF: BioMAP Diversity Plus: hDFCGF Assay for Macrophage colony-stimulating factor (MCSF) Biomarker Activity (AID 2283060); details: primary human foreskin fibroblasts; actives raise or lower the signal
Summary of the method: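 fibroblasts (human foreskin, primary), 24 h post-dose; M-CSF by ELISA; bidirectional fit, DMSO = baseline.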

[2] = read-out: TIMP metallopeptidase inhibitor 1 (TIMP1), TIMP1 (gene 7076); assay: BSK_hDFCGF_TIMP1: BioMAP Diversity Plus: hDFCGF Assay for TIMP metallopeptidase inhibitor 1 (TIMP1) Biomarker Activity (AID 2283062); details: primary human foreskin fibroblasts; actives raise or lower the signal
Summary of the method: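 Bidirectional curve fitting against DMSO baseline yielded this endpoint, based on ELISA detection of TIMP-1 in primary human foreskin fibroblasts exposed to compound for 24 h.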

[3] = read-out: Monokine induced gamma interferon (MIG), CXCL9 (gene 4283); assay: BSK_hDFCGF_MIG: BioMAP Diversity Plus: hDFCGF Assay for Monokine induced gamma interferon (MIG) Biomarker Activity (AID 2283063); details: primary human foreskin fibroblasts; actives raise or lower the signal
Summary of the method: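 Endpoint derived by bidirectional fitting relative to DMSO; MIG quantified via ELISA in primary human foreskin fibroblasts harvested 24 h after dosing.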

[4] = read-out: Matrix Metallopeptidase 1 (MMP1), MMP1 (gene 4312); assay: BSK_hDFCGF_MMP1: BioMAP Diversity Plus: hDFCGF Assay for Matrix Metallopeptidase 1 (MMP1) Biomarker Activity (AID 2283064); details: primary human foreskin fibroblasts; actives raise or lower the signal
Summary of the method: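 Primary human foreskin fibroblasts exposed to chemicals for 24 h; MMP1 measured by ELISA. Cytotoxicity tracked by SRB staining in parallel cultures; bidirectional fit relative to DMSO.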

[5] = read-out: Vascular cell adhesion molecule 1 (VCAM1), VCAM1 (gene 7412); assay: BSK_hDFCGF_VCAM1: BioMAP Diversity Plus: hDFCGF Assay for Vascular cell adhesion molecule 1 (VCAM1) Biomarker Activity (AID 2283065); details: primary human foreskin fibroblasts; actives raise or lower the signal;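 as to AC50: VCAM-1 protein level quantified by ELISA after 24 h chemical exposure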
Summary of the method: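 Measured after 24 h chemical treatment of primary human skin fibroblasts, VCAM-1 was detected by ELISA and concentration-response analysed in both directions versus DMSO vehicle.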

[6] = read-out: Plasminogen activator inhibitor-1 (PAI1), SERPINE1 (gene 5054); assay: BSK_hDFCGF_PAI1: BioMAP Diversity Plus: hDFCGF Assay for Plasminogen activator inhibitor-1 (PAI1) Biomarker Activity (AID 2283066); details: primary human foreskin fibroblasts; actives raise or lower the signal
Summary of the method: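 Human foreskin fibroblast primary cells, 24 h chemical exposure; PAI-1 measured by ELISA. Bidirectional fitting relative to DMSO; parallel cultures stained with SRB for total protein to flag overt cytotoxicity.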

[7] = read-out: Intercellular Adhesion Molecule 1 (ICAM1), ICAM1 (gene 3383); assay: BSK_KF3CT_ICAM1: BioMAP Diversity Plus: KF3CT Assay for Intercellular Adhesion Molecule 1 (ICAM1) Biomarker Activity (AID 2283067); details: primary human keratinocytes with fibroblasts; actives raise or lower the signal
Summary of the method: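 Bidirectional curve fitting against a DMSO baseline was applied to ICAM-1 ELISA signal from primary human skin co-cultures harvested 24 h after treatment, with SRB staining of parallel wells for overt cytotoxicity.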

[8] = read-out: Interferon-gamma inducible Protein 10 (IP10), CXCL10 (gene 3627); assay: BSK_KF3CT_IP10: BioMAP Diversity Plus: KF3CT Assay for Interferon-gamma inducible Protein 10 (IP10) Biomarker Activity (AID 2283068); details: primary human keratinocytes with fibroblasts; actives raise or lower the signal
Summary of the method: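 In a primary skin co-culture of keratinocytes and fibroblasts, IP-10 is quantified by ELISA at 24 h after dosing. SRB staining of parallel wells monitors overt toxicity. Curves are fitted both directions against DMSO.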

[9] = BSK_KF3CT_SRB: Viability Assessment in the BioMAP Diversity Plus: KF3CT Assay (AID 2283069); details: primary human keratinocytes with fibroblasts;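 also: total protein by sulforhodamine B staining as a cytotoxicity measure; read 24 h after compound addition; fitted for both signal gain and loss against DMSO baseline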
Summary of the method: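 Human keratinocyte and foreskin fibroblast co-culture exposed to chemical for 24 h. Total protein measured in parallel cultures by 0.1% sulforhodamine B staining after 10% TCA fixation, read at 560 nm; bidirectional fit relative to DMSO.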

[10] = read-out: Interleukin-1 alpha (IL1a), IL1A (gene 3552); assay: BSK_KF3CT_IL1a: BioMAP Diversity Plus: KF3CT Assay for Interleukin-1 alpha (IL1a) Biomarker Activity (AID 2283070); details: primary human keratinocytes with fibroblasts; actives raise or lower the signal
Summary of the method: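 Primary human keratinocyte plus foreskin fibroblast co-culture, dosed and measured at 24 h in 96-well plates. IL-1a level quantified by ELISA; bidirectional fit relative to DMSO.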

[11] = read-out: TIMP metallopeptidase inhibitor 2 (TIMP2), TIMP2 (gene 7077); assay: BSK_KF3CT_TIMP2: BioMAP Diversity Plus: KF3CT Assay for TIMP metallopeptidase inhibitor 2 (TIMP2) Biomarker Activity (AID 2283071); details: primary human keratinocytes with fibroblasts; actives raise or lower the signal
Summary of the method: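 Co-culture of human primary keratinocytes and foreskin fibroblasts, measured 24 h after chemical dosing. TIMP-2 quantified by ELISA and fitted in both directions relative to DMSO. Cytotoxicity checked in parallel cultures by SRB total-protein staining.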

[12] = read-out: C-C motif chemokine 2 (Homo sapiens) (UniProt P13500); assay: BSK_KF3CT_MCP1: BioMAP Diversity Plus: KF3CT Assay for Monocyte Chemoattractant Protein 1 (MCP1/CCL2) Biomarker Activity (AID 2283073); details: primary human keratinocytes with fibroblasts; actives raise or lower the signal
Summary of the method: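 Biomarker MCP-1 is measured by ELISA in primary human keratinocytes co-cultured with foreskin fibroblasts, 24 h after chemical treatment; DMSO serves as the negative control and activity baseline.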

[13] = read-out: Matrix Metallopeptidase 9 (MMP9), MMP9 (gene 4318); assay: BSK_KF3CT_MMP9: BioMAP Diversity Plus: KF3CT Assay for Matrix Metallopeptidase 9 (MMP9) Biomarker Activity (AID 2283074); details: primary human keratinocytes with fibroblasts; actives raise or lower the signal;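 as to AC50: MMP9 protein level quantified by ELISA in the co-culture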
Summary of the method: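 Human keratinocyte and foreskin fibroblast co-culture exposed to chemicals for 24 h; MMP9 biomarker measured by ELISA, bidirectional fitting relative to DMSO; cytotoxicity tracked by SRB total protein staining in parallel cultures.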

[14] = read-out: urokinase plasminogen activator (uPA), PLAU (gene 5328); assay: BSK_KF3CT_uPA: BioMAP Diversity Plus: KF3CT Assay for urokinase plasminogen activator (uPA) Biomarker Activity (AID 2283075); details: primary human keratinocytes with fibroblasts; actives raise or lower the signal
Summary of the method: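 Primary human keratinocyte/foreskin fibroblast co-culture exposed to chemical; uPA measured by ELISA at 24 h. Bidirectional fit versus DMSO, with parallel SRB total-protein staining for cytotoxicity.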

CD40, CD40 (gene 958) = assay: BSK_LPS_CD40: BioMAP Diversity Plus: LPS Assay for CD40 Biomarker Activity (AID 2283076); details: primary human HUVEC with PBMC; actives raise or lower the signal
Summary of the method: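 Using a multiplexed primary human co-culture (umbilical vein endothelium plus PBMC), CD40 was read by ELISA 24 h after dosing, with cytotoxicity tracked by sulforhodamine B staining of parallel cultures and activity fitted bidirectionally versus DMSO.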

[15] = read-out: Interleukin-8 (IL8), CXCL8 (gene 3576); assay: BSK_LPS_IL8: BioMAP Diversity Plus: LPS Assay for Interleukin-8 (IL8) Biomarker Activity (AID 2283078); details: primary human HUVEC with PBMC; actives raise or lower the signal
Summary of the method: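 In this LPS system, chemical-treated human umbilical vein endothelium/PBMC co-cultures were harvested at 24 h for IL-8 ELISA.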

[16] = BSK_hDFCGF_SRB: Viability Assessment in the BioMAP Diversity Plus: hDFCGF Assay (AID 2283061); details: primary human foreskin fibroblasts;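 also: cells exposed to compound for 24 h before the read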
Summary of the method: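 SRB-based viability read on primary human skin fibroblasts at 24 h: TCA fixation, 0.1% dye, 560 nm. Gain or loss of signal is fitted against the DMSO negative control.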

[17] = read-out: Transforming growth factor beta 1 (TGFb1), TGFB1 (gene 7040); assay: BSK_KF3CT_TGFb1: BioMAP Diversity Plus: KF3CT Assay for Transforming growth factor beta 1 (TGFb1) Biomarker Activity (AID 2283072); details: primary human keratinocytes with fibroblasts; actives raise or lower the signal
Summary of the method: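 Human keratinocyte/foreskin fibroblast co-culture; TGF-b1 measured by ELISA 24 h after dosing, fitted bidirectionally versus DMSO. Cytotoxicity checked in parallel cultures by total protein (SRB staining, 560 nm).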

[18] = read-out: E-selectin (Homo sapiens) (UniProt P16581); assay: BSK_LPS_Eselectin: BioMAP Diversity Plus: LPS Assay for Eselectin Biomarker Activity (AID 2283077); details: primary human HUVEC with PBMC; actives raise or lower the signal
Summary of the method: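 Dose chemical onto LPS-driven HUVEC/PBMC co-culture; after 24 h, run ELISA for E-selectin; fit up- and down-going responses relative to DMSO control.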

[19] = BSK_LPS_SRB: Viability Assessment in the BioMAP Diversity Plus: LPS Assay (AID 2283079); details: primary human HUVEC with PBMC;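 also: total protein by sulforhodamine B absorbance as a cytotoxicity measure; measured one day after compound addition; fitted in both directions against DMSO so loss or gain of signal counts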
Summary of the method: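 Cytotoxicity endpoint in human endothelial–PBMC co-culture: 24 h exposure, then SRB (0.1%) staining, 560 nm read.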

Measured: AC50

Chain of E-selectin (Homo sapiens) (P16581 whole entry, looked up): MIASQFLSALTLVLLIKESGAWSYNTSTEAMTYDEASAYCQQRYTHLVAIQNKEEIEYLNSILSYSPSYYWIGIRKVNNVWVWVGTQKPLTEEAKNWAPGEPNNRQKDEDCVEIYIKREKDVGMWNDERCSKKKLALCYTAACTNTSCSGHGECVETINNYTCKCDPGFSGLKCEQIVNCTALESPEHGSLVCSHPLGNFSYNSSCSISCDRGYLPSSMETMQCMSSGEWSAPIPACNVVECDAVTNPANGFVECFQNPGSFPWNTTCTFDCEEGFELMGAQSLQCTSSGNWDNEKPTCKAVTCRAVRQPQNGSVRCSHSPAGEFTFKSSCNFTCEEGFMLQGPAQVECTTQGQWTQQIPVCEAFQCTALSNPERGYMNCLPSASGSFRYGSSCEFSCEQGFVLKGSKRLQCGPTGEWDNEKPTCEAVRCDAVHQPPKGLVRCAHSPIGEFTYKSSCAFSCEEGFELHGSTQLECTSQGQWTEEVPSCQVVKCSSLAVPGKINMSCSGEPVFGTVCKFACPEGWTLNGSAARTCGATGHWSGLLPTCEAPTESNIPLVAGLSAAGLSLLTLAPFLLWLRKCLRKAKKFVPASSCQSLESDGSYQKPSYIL

Clc1ccc(C(c2ccccc2Cl)C(Cl)(Cl)Cl)cc1 (stereo not drawn)
active: [1] 8.37 µM | [2] 9.41 µM | [3] 18.5 µM | [4] 9.47 µM | [5] 6.32 µM | [6] 5.83 µM | [7] 22.8 µM | [8] 10 µM | [9] 21.1 µM | [10] 18.4 µM | [11] 19 µM | [12] 10.7 µM | [13] 8.05 µM | [14] 21.6 µM | CD40, CD40 (gene 958) 19.4 µM | [15] 21.9 µM

CCCCCCOC(=O)c1ccccc1C(=O)OCCCCCC
active: [15] 20 µM
inactive: [16] | [2] | [3] | [4] | [5] | [6] | [7] | [8] | [9] | [10] | [11] | [17] | [12] | [13] | [14] | CD40, CD40 (gene 958) | [18] | [19]

CCC(C)(CC)c1cc(NC(=O)c2c(OC)cccc2OC)on1
inactive: [1] | [2] | [3] | [4] | [5] | [6] | [7] | [8] | [9] | [10] | [11] | [17] | [12] | [13] | [14] | CD40, CD40 (gene 958) | [18] | [15] | [19]

O=C(NC(=O)c1c(F)cccc1F)Nc1cc(Cl)c(OC(F)(F)C(F)F)c(Cl)c1
inactive: [1] | [2] | [3] | [4] | [5] | [6] | [7] | [8] | [9] | [10] | [11] | [17] | [12] | [13] | [14] | CD40, CD40 (gene 958) | [18] | [15]

CC(C)C(=O)OCC(C)(C)C(OC(=O)C(C)C)C(C)C (stereo not drawn)
inactive: [1] | [2] | [3] | [4] | [5] | [6] | [7] | [8] | [9] | [10] | [11] | [12] | [13] | [14] | CD40, CD40 (gene 958) | [18] | [15]

CCOC(=O)C(O)(c1ccc(Cl)cc1)c1ccc(Cl)cc1
active: [1] 20 µM | [3] 14.3 µM | [5] 26.9 µM | [6] 13.2 µM | CD40, CD40 (gene 958) 26.1 µM | [18] 31.5 µM | [15] 35.2 µM
inactive: [2] | [4] | [7] | [8] | [9] | [10] | [11] | [12] | [13] | [14]

Cc1cc(O)ccc1Cl
inactive: [1] | [2] | [3] | [4] | [5] | [6] | [7] | [8] | [9] | [10] | [11] | [12] | [13] | [14] | CD40, CD40 (gene 958) | [18] | [15]
